# Most compounds without a hit are left out; they make up all but 0.63% or so of the library.
# GAA inh: inhibitors of human lysosomal alpha-glucosidase. P10253. purified human GAA, 4-MU-alpha-glucoside fluorescence. 200,000 compounds, 0.005% hits. Potency, µM (highest dose often 76.9 µM), inactives show at the highest dose activity change, negative = inhibition, usual class: inhibitors;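 note: plate controls were uninhibited enzyme wells for no effect and no-enzyme background for full effect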
#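 Read-out is 4-methylumbelliferone fluorescence (Ex 365/Em 440 nm) after NaOH/glycine stop at pH 10. Enzyme 4 nM, substrate 400 uM, pH 5.0 citrate buffer, 20 min room temperature; AC50 from Hill-equation concentration-response.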
# aGlu spleen mod: lysosomal alpha-glucosidase (human) modulation; 240,000 compounds, 0.006% hits; AID 2112; human spleen homogenate, 4-MU-alpha-glucoside fluorescence; Potency, µM (doses to about 79.9 µM), for inactives: at the top dose activity change, negative = inhibition, actives largely listed as inhibitors; P10253;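 note: 0% = enzyme with vehicle and -100% = no enzyme basal signal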
#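 Enzyme source: human spleen homogenate, 1 ug/well. Buffer 50 mM citric acid/K phosphate pH 5.0, 0.01% Tween-20. 4-MU-alpha-glucoside 1 mM; 37 C x 40 min; NaOH/glycine stop; fluorescence.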
# PKM2 act: activators of human pyruvate kinase M2. 260,000 compounds, 0.34% hits. purified PKM2, Kinase-Glo ATP luminescence, activation; response scale: 0% is enzyme alone, no compound. Potency, µM (doses to about 57.5 µM), for the others: at the top dose activation, actives largely listed as activators. P14618; note: nearly all actives have a fitted effect of over 55% in size
# Target sequence (P14618 whole entry, looked up): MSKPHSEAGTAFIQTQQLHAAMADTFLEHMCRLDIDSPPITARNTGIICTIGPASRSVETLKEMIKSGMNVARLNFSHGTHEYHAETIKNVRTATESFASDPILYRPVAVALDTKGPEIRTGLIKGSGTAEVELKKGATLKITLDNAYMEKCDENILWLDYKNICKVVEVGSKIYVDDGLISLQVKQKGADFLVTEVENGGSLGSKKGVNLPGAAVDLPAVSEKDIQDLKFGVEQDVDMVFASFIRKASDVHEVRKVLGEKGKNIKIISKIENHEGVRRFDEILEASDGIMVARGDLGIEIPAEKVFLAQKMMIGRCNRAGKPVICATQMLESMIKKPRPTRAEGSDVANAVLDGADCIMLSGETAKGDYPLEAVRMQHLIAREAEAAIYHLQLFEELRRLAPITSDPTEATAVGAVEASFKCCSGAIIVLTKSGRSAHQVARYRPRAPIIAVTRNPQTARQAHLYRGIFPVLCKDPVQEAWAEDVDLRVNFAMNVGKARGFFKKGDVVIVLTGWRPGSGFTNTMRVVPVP
#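 Purified hPK-M2 (>95% pure) converted ADP (0.1 mM final) to ATP with 0.5 mM PEP in 50 mM imidazole pH7.2, KCl, MgCl2, Tween 20, BSA; 1 h at room temperature. ATP detected by Kinase-Glo luminescence.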
# GALK inhibitor: galactokinase (human) inhibition. 270,000 compounds, 0.007% hits. Potency, µM (series often up to 57.5 µM), without a hit: top-dose activity change, negative = inhibition, most hits filed as inhibitors. Purified GALK, Kinase-Glo residual ATP luminescence. P51570. AID 1868
#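 Compounds were pin-transferred into ATP buffer (35 uM final), then GALK plus galactose (5 nM, 100 uM final) was added. After 1 h at room temperature, Kinase-Glo Plus was added and luminescence read after 10 min.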
# GAA glycogen mod: alters human alpha-glucosidase cleavage of glycogen. P10253. recombinant GAA, glycogen substrate, Amplex Red glucose oxidase fluorescence. Potency, µM (doses to about 76.4 µM), for inactives: at the highest dose activity change, negative = inhibition, hits mostly inhibitors. 300,000 compounds, 0.38% hits;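 note: 0% = full enzyme reaction and -100% = no-enzyme basal signal; the screen sought inhibitors and activators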
#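 Recombinant enzyme (4 nM final) with compounds titrated up to 77 uM and bovine liver glycogen (30 ug) in citrate pH 5.0, 0.01% Tween-20, 37 C 40 min. Released glucose detected by Amplex Red/glucose oxidase (Ex 573/Em 610); AC50 from Hill fits.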
# Active calls of the source: *; ? = inconclusive; . = no result given; [ ] = dose if it differs, or a comment. Calls come from the whole dose curve; as a rule, active = well fitted curve in the direction sought with a large enough effect; inconclusive = small, poorly fitted or top-dose-only effect, or another doubt; inactive = no such curve, though single readings can be large; an effect the other way counts as inactive or inconclusive. Unless noted, % is set by controls: 0 for no effect and ±100 for the full control effect; potency is the fitted concentration of half-maximal effect.
SMILES,GAA inh,aGlu spleen mod,PKM2 act,GALK inhibitor,GAA glycogen mod
COc1ccc(NCC(=O)Nc2ccc(Br)cc2F)c(OC)c1,2%,3%,-7%,.,40µM*
CCC(C)c1ccc(S(=O)(=O)N2CCN(C(=O)COc3ccc4c(C)cc(=O)oc4c3)CC2)cc1 (centres undefined),0%,3%,1%,2%,100%
CC(C)Nc1nc(NC(C)C)nc(N(C)N)n1,-3%,1%,6%,1%,28µM*
Cc1ccc(S(=O)(=O)N2CCN(S(=O)(=O)c3ccc4c(c3)OCCO4)CC2)cc1,1%,-4%,?,0%,2%
O=C(NNC(=S)NCCc1ccccc1)c1ccc(Br)s1,-2%,9%,-1%,-1%,35µM*
Cc1[nH]nc(SCC(=O)NCc2ccccc2)c1[N+](=O)[O-],-3%,-10%,-7%,0%,2%
O=S(=O)(c1ccc2ccccc2c1)N1CCN=C1SCc1cccnc1,-2%,2%,18µM*,1%,-27%
CCCN1C(=O)S/C(=C\c2ccc(N3CCOCC3)cc2C)C1=O,3%,8%,-6%,-1%,5%
Cc1ccc2c(CNCCc3ccco3)c(C(=O)O)n(Cc3ccc(F)cc3)c2c1,.,.,.,.,-10%[76.3 µM]
CN(C)C(=O)N1CCN(S(=O)(=O)c2ccc3ccccc3c2)CC1,.,.,?,-4%,-9%[76.3 µM]
O=C(NNC(=O)c1sccc1-n1cccc1)Nc1ccccc1,1%,5%,0%,2%,13µM*
Cc1ccc(NC(=S)NNC(=S)NCc2ccccc2)cc1,-4%,-6%,-1%,-1%,32µM*
CCS(=O)(=O)N1CCCc2cc(C(=O)Nc3cc([N+](=O)[O-])ccc3C)ccc21,.,.,.,.,-25%[76.3 µM]
COc1cc(C)ccc1OCCSc1nc2ccc(NC(C)=O)cc2s1,.,.,.,.,6%[76.3 µM]
CCOC(=O)C1CCN(C(=O)CN2c3ccc(C(C)C)cc3-c3ccccc3S2(=O)=O)CC1,.,.,.,.,8%[76.3 µM]
Cc1ccc(C(=O)NC(=S)NNC(=O)CC#N)cc1,?,7%,-2%,1%,11µM*
COc1cc(CNc2ccc3[nH]c(=O)[nH]c3c2)cc(Br)c1OCC(=O)NC(C)(C)C,-15%,-5%,11%,1%,14µM*
CN1/C(=C\C(=O)COC(=O)c2ccc(O)cc2)C(C)(C)c2ccccc21,.,-2%,-2%,-1%,-5%
C/C(=N\N1CCN(C2c3ccccc3-c3ccccc32)CC1)c1cccnc1,12%,-22%,0%,-1%,32µM*
CCCNC(=S)Nc1ccc(Nc2ccccc2)cc1,-2%,4%,5%,0%,16µM*
COc1cc(/C=N/NC(=O)NC2CCCCC2)ccc1O,.,2%,2%,-1%,25µM*
COc1ccc(C(=O)c2cn(Cc3cccc(C)c3)c3cc4c(cc3c2=O)OCCO4)cc1OC,.,.,.,.,12%[76.3 µM]
Cc1ccc(S(=O)(=O)NNc2nc3ccccc3nc2C(F)(F)F)cc1,-11%,9%,-7%,0%,28µM*
Cc1oc2ccc(O)c(CN3CCCC3)c2c1C(=O)Nc1cccc(Cl)c1C,.,.,.,.,3%[76.3 µM]
Cc1ccc(S(=O)(=O)c2cn(C)c3cc(N4CCCC(C)C4)c(F)cc3c2=O)c(C)c1 (centres undefined),.,.,.,.,5%[76.3 µM]
SMILES,GAA inh,aGlu spleen mod,PKM2 act,GALK inhibitor,GAA glycogen mod
CCc1ccccc1NC(=O)Nc1nnc(N(C)Cc2ccccc2)s1,.,.,.,.,6%[76.3 µM]
Cc1ccc(O)c(Sc2cc(C)ccc2O)c1,-10%,-4%,6%,-3%,28µM*
COc1ccc(S(=O)(=O)N(C)c2ccc(C(=O)NCc3ccco3)cc2)cc1,.,.,13µM*,-1%,-3%[76.3 µM]
O=C(O)c1ccc(CN2C(=O)CSC2=S)cc1,-4%,-7%,1%,-2%,18µM*
CCC1CCCCN1C(=O)Cn1c(=O)n(CCCCCC(=O)NCc2ccccc2Cl)c(=O)c2sccc21 (centres undefined),.,.,.,.,3%[76.3 µM]
CCC(=Nc1ccccc1O)C1=C(O)CC(c2ccccc2)CC1=O (centres undefined),.,-4%,-3%,-4%,13µM*
O=C(Nc1cccc(Cl)c1)c1ccc2c(c1)CCN2S(=O)(=O)c1ccccc1,.,.,.,.,-7%[76.3 µM]
COc1cc(/C=C2\Oc3cc(O)ccc3C2=O)ccc1O,.,-1%,-10%,-3%,?
COC(=O)c1ccc(C(NC(=O)OCc2ccccc2)/C(I)=C/[C@@H](C)C(=O)NCc2ccc(OC)c(O)c2)cc1 (some centres undefined),.,-1%,3%,.,.
Oc1ccc(NC(=S)N=Nc2c(O)[nH]c3ccccc23)cc1,-2%,-3%,17%,-1%,40µM*
O=C(c1ccc(NS(=O)(=O)c2ccccc2)cc1)N1CCN(Cc2ccc3c(c2)OCO3)CC1,-5%,-13%,13µM*,2%,-27%
Cc1ccc(NC(=O)CSc2nnc(C)c(=O)[nH]2)cc1,.,.,.,.,-7%[76.3 µM]
CCOC(=O)c1c(C)[nH]c(C=Nc2ccccc2)c1O,1%,0%,4%,-1%,4%
Oc1ccccc1N1CCN(c2ncccn2)CC1,0%,-2%,0%,0%,7.9µM*
Cn1c(=O)c2cc(S(=O)(=O)Nc3cccc(F)c3)ccc2n(C)c1=O,-3%,-2%,5µM*,3%,-11%
CCN1CCN(c2cc(C)c3cc(NC(=O)/C=C/c4ccc(OCCC(C)C)cc4)ccc3n2)CC1,.,.,.,.,-5%[76.3 µM]
CC(=O)n1c2ccccc2c2nc(NC(C)C)sc21,-5%,3%,-36%,1%,-28%
Cc1cccc(N2CCN(c3nc4nonc4nc3N3CCSCC3)CC2)n1,11%,5%,2%,1%,10µM*
COCCCNC(=O)CCn1c(=O)c2ccccc2n(CC(=O)Nc2cc(Cl)ccc2OC)c1=O,.,.,.,.,-15%[76.3 µM]
CCOc1cc(/C=C2/SC(=O)N(CC(=O)N3CCc4ccccc4C3)C2=O)ccc1OCC(=O)O,-6%,-22%,?,4%,-2%
COc1cc(CNc2ccc3[nH]c(=O)[nH]c3c2)ccc1OCc1ccc(F)cc1,.,.,1%,-3%,-1%[76.3 µM]
CC1N(C)c2cccc3cccc(c23)N1C,5%,4%,5%,-1%,12µM*
O=C(c1cc(-c2ccccn2)nc2ccc(Br)cc12)N1CCN(S(=O)(=O)c2ccccc2)CC1,-10%,0%,25µM*,4%,-4%
O=C1OC(c2ccccc2)=C/C1=C/N1CCOCC1,-10%,-14%,16µM*,2%,-19%
CCOC(=O)C1CCN(C(=S)Nc2ccccc2)CC1,5%,8%,-1%,5%,17%
CCC(C)(C)n1nnnc1C(c1ccccc1OC)N1CCN(C(=O)c2ccco2)CC1 (centres undefined),.,.,1%,-2%,2%
O=C(NCc1cccc(Cl)c1)N1CCN(S(=O)(=O)c2ccccc2F)CC1,.,.,14µM*,-2%,-5%
O=C(Nc1ccc(Br)cc1)N1CCC(CN2CCCC2)CC1,.,.,.,.,3%[76.3 µM]
Cc1ccccc1NC(=O)CSc1ccc(-c2cccs2)nn1,.,.,.,.,-7%[76.3 µM]
O=S(c1ccccc1)c1ccc2nnnn2n1 (centres undefined),.,6%,.,.,.
